# Laboratory results published in PubChem BioAssay (NCI).
# The panel holds about 83,000 compounds, 20% with a hit somewhere; the sample as a whole holds those more often.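 Each cell line was grown in a 96-well plate and treated with one concentration of compound for 48 hours. Values below 10 were considered active.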 A number with no mark means an inactive call. Calls of active or inactive are those of the source.
# Columns and labels:
# Assay in all cases: NCI-60 one-dose screen, 48 h (100 = growth as untreated, 0 = no growth, -100 = all killed)
# Conditions in all cases: 10 µM
# [1] = system: DU-145 prostate
# [2] = system: K-562 leukemia
# [3] = system: MALME-3M melanoma
# [4] = system: MDA-MB-231 breast
# [5] = system: SF-268 CNS
# [6] = system: SF-295 CNS
# [7] = system: SF-539 CNS
# [8] = system: UACC-257 melanoma
# [9] = system: M14 melanoma
# [10] = system: HCT-15 colon
# [11] = system: HT29 colon
# [12] = system: SNB-75 CNS
# [13] = system: SNB-19 CNS
# [14] = system: U251 CNS
# [15] = system: PC-3 prostate
# [16] = system: SK-MEL-5 melanoma
# [17] = system: UACC-62 melanoma
# [18] = system: LOX IMVI melanoma
# [19] = system: SK-MEL-28 melanoma
# [20] = system: RXF 393 renal
Structure (SMILES),growth [1],growth [2],growth [3],growth [4],growth [5],growth [6],growth [7],growth [8],growth [9],growth [10],growth [11],growth [12],growth [13],growth [14],growth [15],growth [16],growth [17],growth [18],growth [19],growth [20]
CCCn1c(O)c(N=Nc2nc(-c3cc4ccccc4oc3=O)cs2)c2cc(Br)ccc21,101%,110%,88%,89.2%,89.8%,85.3%,85%,107%,97.6%,90.4%,110%,94.7%,90.3%,86%,96.3%,95.5%,94.4%,83.6%,,
O=C(Nc1cccc(C(F)(F)F)c1)c1cncc(C#Cc2cnc3cccnn23)c1,22.6%,8.07% (active),28%,27.9%,46.4%,63.5%,31.9%,83.6%,35.5%,37.7%,49.4%,122%,82.7%,67.6%,35.3%,25.6%,35.4%,,,
O=C(Nc1nc2ccccc2s1)c1ccc(Br)cc1,97.2%,64.1%,85.2%,93.4%,112%,67.3%,92.8%,85%,96%,85.8%,87.3%,107%,98.8%,107%,82.1%,70.5%,73.3%,,,
Cc1ccc2nc(COc3ccc(C(=O)NNC(=S)NCCc4ccccc4)cc3)[nH]c2c1,98.9%,85.7%,64.8%,29.6%,33.6%,79.3%,-1.98% (active),103%,106%,100%,112%,120%,-16.6% (active),24%,81.4%,89%,49.9%,79.9%,92.9%,
CC(C)CCSc1nc(NC2CC2)c(C#N)c(-c2ccc(C(C)C)cc2)n1,120%,100%,108%,105%,121%,100%,101%,103%,109%,106%,108%,111%,,106%,106%,102%,,100%,110%,113%
COc1ccc2[nH]cc(/C=N/Nc3ccc(Br)cn3)c2c1,40.7%,9.92% (active),63.9%,6.27% (active),21%,17.4%,18.8%,52.6%,8.66% (active),6.98% (active),23.3%,43.7%,51.2%,20.1%,23%,21.9%,51.3%,7.7% (active),,
COc1ccc2ncc(C#Cc3cncc(C(=O)Nc4ccc(CN5CCN(C)CC5)c(C(F)(F)F)c4)c3)n2n1,-100% (active),-9.3% (active),-93.6% (active),-95.8% (active),-64.5% (active),-97.5% (active),-100% (active),-62.2% (active),-80.2% (active),-91.3% (active),-51.8% (active),-91.1% (active),-86.2% (active),-59.8% (active),-59.6% (active),-100% (active),-79.6% (active),-94.6% (active),-91.8% (active),
CCN1CCN(Cc2ccc(C(=O)Nc3cccc(-c4cn(-c5ccc6oc(=O)ccc6c5)nn4)c3)cc2C(F)(F)F)CC1,-100% (active),-61.7% (active),-100% (active),-100% (active),-32.5% (active),-100% (active),-100% (active),-49.9% (active),-100% (active),-100% (active),-100% (active),-33.2% (active),-100% (active),-100% (active),-40.8% (active),-100% (active),-100% (active),-100% (active),-100% (active),
COc1ccc(C(=O)Nc2ccc(-c3ccc4c(c3)NC(=O)/C4=C\c3ccc[nH]3)cc2)cc1,-25.7% (active),67.5%,50.9%,25.6%,0.17% (active),-76.1% (active),76.8%,77.5%,28.1%,15.2%,15.6%,-11% (active),,32.8%,27.5%,49.1%,78.1%,5.2% (active),88.8%,8.7% (active)
Cc1noc2c(Cc3ccccc3)nn(CC(=O)N/N=C/c3ccc(Cl)cc3)c(=O)c12,68.9%,93.7%,34.4%,5.74% (active),59.8%,38.8%,67.7%,96%,94.4%,86.3%,65.8%,-3.5% (active),71.3%,21.6%,76.4%,85.5%,92.9%,48.7%,104%,
COc1cc(/C=C/C(=O)c2ccc(S(=O)(=O)NCCNc3nc(Nc4ccc(F)cc4)nc(N(C)C)n3)cc2)cc(OC)c1OC,5.6% (active),4.79% (active),53.7%,-44.8% (active),11.1%,13.5%,-94.9% (active),71.6%,5.45% (active),-65.9% (active),-56.7% (active),88.2%,15.6%,-81.2% (active),9.45% (active),32.4%,34.2%,-100% (active),,
C=C1CCC2C3(C)COC(c4c(F)cccc4F)OC3CCC2(C)C1CC(O)C1=CCOC1=O (stereo not drawn),68.1%,21.4%,96.3%,91.1%,98.5%,79.4%,57%,74.1%,53.9%,18.3%,23%,45.1%,,69.1%,41%,68.2%,79.7%,,62.3%,66.1%
CN1C(=O)N(C)C2SC(N/N=C/c3cccs3)=NC21 (stereo not drawn),49.5%,11.8%,24.6%,27.3%,35.7%,7.99% (active),4.32% (active),50.3%,7.65% (active),20.2%,7.66% (active),-1.77% (active),30.3%,22.8%,48.3%,8.57% (active),4.74% (active),28.7%,47.5%,
O=C(CNc1nc(-c2ccccc2)cs1)Nc1ccc([N+](=O)[O-])cc1Cl,54.8%,12.2%,24%,10.8%,29.6%,34.2%,2.17% (active),58.5%,34.4%,1.43% (active),34.8%,82.3%,43.8%,15.8%,38.2%,8.63% (active),20.5%,-11.1% (active),,
Cc1ccn2c(C(=O)c3ccccc3)cc(-c3cc(-c4ccc(N(C)C)cc4)c(C#N)c(N)n3)c2c1,56.4%,70.9%,63.6%,25.7%,61.2%,69.3%,-62.1% (active),85.7%,81.3%,73.1%,63.1%,78.4%,60.9%,31.9%,78.1%,58.1%,64.6%,21.8%,74.3%,
CC(C)C1=C[C@@]23CC[C@@H]4[C@](C)(CCC[C@]4(C)C(=O)NCc4ccccc4)[C@H]2C[C@@H]1[C@H]1C(=O)OC(=O)[C@H]13,55.3%,21.5%,87%,77.1%,46.6%,17.8%,63.2%,82.1%,54.3%,9.01% (active),18.8%,69.6%,37.9%,25.1%,33.3%,72.2%,50.2%,-8.46% (active),68.1%,
CN1C(=O)N(C)C2SC(N/N=C/c3ccccc3F)=NC21 (stereo not drawn),94.7%,17.2%,59.4%,50.2%,78.7%,62%,54.3%,82.7%,36.5%,28.2%,28.2%,91.1%,63.4%,51.2%,81.5%,57.9%,26.8%,50.2%,69.2%,
